# HT1080 IDH1KD tx – qHTS for induction of synthetic lethality in tumor cells producing 2HG: qHTS for the HT-1080-IDH1KD cell line; AID 686971, 2013; actives 2% (n = 360,000); Potency, µM (highest dose often 46.1 µM), without a hit: at the highest dose activity, negative = toxicity, hits mostly cytotoxic; HT-1080 IDH1 knockdown viability, ATP luminescence, 48 h;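 note: potency is the fitted concentration of half-maximal effect; 0% = DMSO wells and -100% = cell-free medium wells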
#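 Cytotoxicity counter-line: IDH1KD HT-1080, 48 h, CellTiter-Glo. Curves classed by r2, magnitude and activity.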
# ELG1 repair inh – qHTS screen for small molecules that inhibit ELG1-dependent DNA repair in human embryonic kidney (HEK293T) cells expressing luciferase-tagged ELG1. HEK293T ELG1-luciferase reporter, luminescence, 16 h; DNA damage induced by 5-fluorouridine. Potency, µM (titrated, usually from 46.1 µM), for the others: top-dose activity change, negative = inhibition, hits mostly inhibitors. actives 2.3% (n = 330,000). AID 504467, 2011; note: potency is the fitted concentration of half-maximal effect; nearly all actives have a fitted effect of over 55% in size
#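 DMSO vehicle served as the neutral condition. Each well held 2,000 cells given 5-fluorouridine plus compound; after 16 hr at 37 °C/5% CO2, ONE-Glo was added and luciferase measured 30 min later.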
# IL1B secr inh – qHTS for Inhibitors of Inflammasome Signaling: IL-1-beta AlphaLISA Primary Screen | activity change, % at 57.5 µM | THP-1 LPS/ATP IL-1B secretion, AlphaLISA, 16 h; hits give low values | actives 4.7% (n = 360,000); in the data active = activity change below about -50%; inconclusive = mostly about -30% to -49%
#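 THP-1 cells pretreated 1 hr with compounds (up to 57.5 uM final), then stimulated with LPS (250 ng/mL final) plus ATP (1.25 mM final); secreted IL-1B measured by AlphaLISA after 16 hr, decreased signal indicating inhibition.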
# TDP1 cell CPT – qHTS for Inhibitors of human tyrosyl-DNA phosphodiesterase 1 (TDP1): qHTS in cells in presence of CPT; AID 686979, 2013; actives 12% (n = 420,000); chicken DT40 Tdp1-/-;hTDP1 cells + 20 nM CPT, ATP luminescence, 48 h; Potency, µM (highest dose often 46.2 µM), inactives show at the top dose activity change, negative = growth inhibition, usual class: inhibitors; note: potency is the fitted concentration of half-maximal effect; nearly all actives have a fitted effect of over 55% in size
#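 Cell growth measured by CellTiter-Glo luminescence after a minimum 48 h, 37 C compound exposure with 20 nM CPT in Tdp1-knockout DT40 cells stably expressing hTDP1, seeded 400/well; qHTS titration format.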
# HT1080NT lethal – qHTS for induction of synthetic lethality in tumor cells producing 2HG: qHTS for the HT-1080-NT fibrosarcoma cell line; HT-1080-NT fibrosarcoma viability, CellTiter-Glo ATP luminescence, 48 h; Potency, µM (doses to about 46.1 µM), inactives show at the top dose activity, negative = less viability, hits mostly cytotoxic; AID 686970, 2013; actives 1.6% (n = 360,000);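 note: NT is the 2HG producing partner of a matched IDH1 knockdown line; potency is the fitted concentration of half-maximal effect; 0% = DMSO-treated cells and -100% = media-only wells without cells; nearly all actives have a fitted effect of over 55% in size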
#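 HT-1080-NT fibrosarcoma cells (2HG-overproducing), 750 cells/well in RPMI with 5% FBS, dosed after 2 h and incubated 48 h at 37C. CellTiter-Glo luminescence normalized to DMSO and no-cell wells; concentration-response curves fitted and classed.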
# DT40 TDP1 no CPT – qHTS for Inhibitors of human tyrosyl-DNA phosphodiesterase 1 (TDP1): qHTS in cells in absence of CPT; DT40 Tdp1-/- hTDP1 cells, no CPT, ATP luminescence, 48 h; actives 15% (n = 420,000); Potency, µM (top dose mostly 46.2 µM), for the others: at the top dose activity change, negative = growth inhibition, most hits filed as inhibitors; note: potency is the fitted concentration of half-maximal effect; nearly all actives have a fitted effect of over 55% in size
#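 A cellular qHTS used chicken DT40 cells lacking endogenous Tdp1 but carrying stably transfected human TDP1. Compounds were applied without camptothecin, and cell growth kinetics were judged by ATP-dependent luminescence after ≥48 hr.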
# * hit, by the source's call; ? = inconclusive; . = no result shown; ! = not confirmed by another sample; [ ] = remark or other dose. In the library only some 19% were active in any assay of this set; here they are far more common. Unless noted, calls come from the whole dose curve; as a rule, active = well fitted curve in the direction sought with a large enough effect; inconclusive = small, poorly fitted or top-dose-only effect, or another doubt; inactive = no such curve, though single readings can be large; an effect the other way counts as inactive or inconclusive. Unless noted, % is set by controls: 0 for no effect and ±100 for the full control effect.
SMILES,HT1080 IDH1KD tx,ELG1 repair inh,IL1B secr inh,TDP1 cell CPT,HT1080NT lethal,DT40 TDP1 no CPT
COC(=O)C1=C(c2ccc(OC)c(OC)c2)C[C@@H]2CC[C@H]1N2C(=O)NCCOc1ccccc1Cl,5%,-9%,-3,?,5%,?
O=C1NC[C@H](CCCCN2C[C@@H](Cc3ccccc3)N(CCC3CCCCC3)C(=O)C2=O)N(CCC2CCCCC2)C1=O,2%,.,?,?,11%,?
CC(C)NC(C)Cc1ccc(I)cc1 (centres undefined),-22%,1%,-17,-19%,-11%,?
CC1(C)N([O])C(c2ccc(C(=O)O)cc2)=[N+]([O-])C1(C)C,.,.,.,16%,.,-25%
C[C@]12CC[C@H](O)C[C@@H]1CC[C@H]1[C@H]3CCC(=O)[C@@]3(C)CC[C@@H]12,-1%,.,-25,?,-1%,18µM*
CCN(CC)C(=O)c1ccc(NC(=O)CNC(C)c2cccc3ccccc23)cc1 (centres undefined),-22%,?,-14,-19%,-1%,?
O=C1NC(=O)N(c2cccc(Br)c2)C(=O)/C1=C/c1ccsc1,23µM*,24%,-24,?,?,?
C#CC(C)(O)CC (centres undefined),.,.,.,19%,.,22%
Cc1ccc(Cn2c(SCc3ccc(C(=O)NC4CCCC4)cc3)nc3ccncc32)cc1,.,.,.,?,.,16µM*
c1ccc(CCN2CCOCC2)cc1,.,.,.,-14%,.,-13%
O=C(Nc1ccc(F)cc1)Oc1ccc[nH]c1=O,21µM*,?,?,?,?,?
N#Cc1cccc(NC(=O)CSc2nc3c(cc2C#N)N2CCC3CC2)c1,.,.,.,?,.,16µM*
CCCc1nn(C)c2c1C(c1ccncc1)C(C#N)=C(N)O2 (centres undefined),10%[9.24 µM],15%,-3,?,3%,29µM*
O=c1[nH]c2ccccc2n1C1CCN(C(CCc2ccccc2)c2nnnn2C2CCCC2)CC1 (centres undefined),?,.,-55*,18µM*,?,16µM*
O=c1[nH]c2ccccc2n1C1CCN(C(c2cc3ccccc3o2)c2nnnn2Cc2ccccc2)CC1 (centres undefined),8.2µM*,.,?,10µM*,10µM*,9.2µM*
Cc1ccccc1N1CCN(Cc2c[nH]c3ccccc23)CC1,1.3µM*,-20%,?,3.7µM*,?,6.5µM*
O=C1N[C@H](Cc2ccccc2)C(=O)N2[C@@H]3[C@H](C[C@@H]12)c1ccccc1N3OOSc1ccccc1,-15%,.,0,16µM*,-1%,18µM*
COc1ccc(NC(C)=O)cc1NC(=O)c1cccn(Cc2ccccc2)c1=O,.,.,.,-18%,.,-20%
COc1ccc(CC2c3cc(OC)c(OC)cc3CCN2C)cc1OC (centres undefined),-5%,-7%,-15,18µM*!,-4%,23µM*!
CCCN[C@@H]1CCc2c(OC)cccc2[C@@H]1C,.,.,.,13%,.,-22%
